Data on 1 sequence can be found in article PMC7862700, “An all-to-all approach to the identification of sequence-specific readers for epigenetic DNA modifications on cytosine”.

Test in all cases: DAPPL (digital affinity profiling via proximity ligation, sequencing); 10 mM Tris-HCl pH 7.5, 50 mM NaCl, 1 mM DTT, 4% glycerol, room temperature, 30 min; GST-TFs on glutathione beads, 16-mer random dsDNA library, 0.1% formaldehyde crosslink after washing; high values mean tight binding
For one experiment, the target named is T1, FLI1 (Homo sapiens, UniProt Q01543 1-452).
T1 sequence: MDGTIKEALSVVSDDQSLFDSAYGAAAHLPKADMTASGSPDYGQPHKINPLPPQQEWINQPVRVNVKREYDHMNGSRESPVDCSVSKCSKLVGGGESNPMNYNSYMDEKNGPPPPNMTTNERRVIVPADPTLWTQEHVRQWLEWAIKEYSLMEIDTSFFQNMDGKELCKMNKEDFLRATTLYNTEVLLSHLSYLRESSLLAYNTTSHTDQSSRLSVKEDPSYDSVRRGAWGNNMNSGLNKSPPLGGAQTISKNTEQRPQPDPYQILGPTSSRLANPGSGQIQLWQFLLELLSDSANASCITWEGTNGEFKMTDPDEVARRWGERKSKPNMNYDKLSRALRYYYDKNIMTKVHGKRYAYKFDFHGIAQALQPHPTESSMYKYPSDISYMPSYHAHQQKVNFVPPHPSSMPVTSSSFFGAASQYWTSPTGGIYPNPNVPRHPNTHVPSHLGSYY
To be noted: protein: recombinant; tags: N-terminal GST; dsDNA, one strand shown. Summed up: (§1)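 The binding signal reported is, for every hexamer, its read frequency for a factor over its read frequency for the tag-only sample. Reads came from pools of yeast-expressed, GST-fused human transcription factors on glutathione beads, barcoded with DNA and mixed with that sample, which were incubated with 200 nmole of a random double-stranded 16-mer DNA library in Tris/NaCl/DTT/glycerol buffer at room temperature for 30 min. After washing, the pools were crosslinked with 0.1% formaldehyde, proximity-ligated with BsaI/T4 ligase for 1 h at 37 °C, PCR-amplified and sequenced on an Illumina NextSeq500.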

Another experiment concerns the target T2, ELK1 (Homo sapiens, UniProt P19419 1-428).
T2 sequence: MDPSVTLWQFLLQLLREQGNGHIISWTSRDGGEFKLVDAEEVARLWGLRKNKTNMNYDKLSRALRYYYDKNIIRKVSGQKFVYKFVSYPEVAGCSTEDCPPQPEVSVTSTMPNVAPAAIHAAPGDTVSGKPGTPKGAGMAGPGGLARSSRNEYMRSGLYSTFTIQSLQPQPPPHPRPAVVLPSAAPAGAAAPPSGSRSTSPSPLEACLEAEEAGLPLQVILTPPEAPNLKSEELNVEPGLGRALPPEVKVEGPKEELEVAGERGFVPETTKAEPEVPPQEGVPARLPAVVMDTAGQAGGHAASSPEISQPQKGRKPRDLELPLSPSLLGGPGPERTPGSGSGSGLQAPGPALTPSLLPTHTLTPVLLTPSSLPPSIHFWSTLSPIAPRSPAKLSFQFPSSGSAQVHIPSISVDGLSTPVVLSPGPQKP
As to conditions: protein: recombinant; tags: N-terminal GST; dsDNA, one strand shown. The procedure, abridged:
as §1

For the next experiment, the target named is T3, GABPA (Homo sapiens, UniProt Q06546 1-454).
T3 sequence: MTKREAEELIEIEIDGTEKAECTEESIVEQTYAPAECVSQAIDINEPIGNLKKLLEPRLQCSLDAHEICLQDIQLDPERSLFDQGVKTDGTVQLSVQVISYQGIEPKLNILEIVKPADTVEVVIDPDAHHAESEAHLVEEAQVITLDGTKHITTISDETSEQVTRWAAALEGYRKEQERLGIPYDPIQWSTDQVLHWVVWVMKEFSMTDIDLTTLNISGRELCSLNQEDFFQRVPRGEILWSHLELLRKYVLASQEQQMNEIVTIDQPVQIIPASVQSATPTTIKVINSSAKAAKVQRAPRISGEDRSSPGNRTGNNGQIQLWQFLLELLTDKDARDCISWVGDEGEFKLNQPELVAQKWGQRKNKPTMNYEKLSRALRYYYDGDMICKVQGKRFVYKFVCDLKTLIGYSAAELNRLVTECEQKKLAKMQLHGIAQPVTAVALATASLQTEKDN
To be noted: protein: recombinant; tags: N-terminal GST; dsDNA, one strand shown. The procedure, abridged:
as §1

A further experiment deals with T4, ERG (Homo sapiens, UniProt P11308 1-479).
T4 sequence: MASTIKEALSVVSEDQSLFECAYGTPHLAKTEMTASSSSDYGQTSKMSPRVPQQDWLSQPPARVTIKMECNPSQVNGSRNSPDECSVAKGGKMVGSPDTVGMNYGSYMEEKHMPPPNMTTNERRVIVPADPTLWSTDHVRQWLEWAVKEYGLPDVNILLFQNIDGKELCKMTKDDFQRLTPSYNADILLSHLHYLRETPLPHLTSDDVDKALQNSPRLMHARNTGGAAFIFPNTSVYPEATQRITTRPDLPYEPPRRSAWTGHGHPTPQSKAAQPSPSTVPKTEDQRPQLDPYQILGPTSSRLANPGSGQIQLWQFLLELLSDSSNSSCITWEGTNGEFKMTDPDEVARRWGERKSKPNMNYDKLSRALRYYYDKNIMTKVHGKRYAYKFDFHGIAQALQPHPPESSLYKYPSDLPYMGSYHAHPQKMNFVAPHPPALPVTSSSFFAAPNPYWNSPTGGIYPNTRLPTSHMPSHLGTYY
To be noted: protein: recombinant; tags: N-terminal GST; dsDNA, one strand shown. The procedure, abridged:
as §1

In the next experiment the target is ELF1 (Homo sapiens, UniProt P32519 1-619). To be noted: protein: recombinant; tags: N-terminal GST; dsDNA, one strand shown. The procedure, abridged:
as §1

The next experiment has as its target T5, EHF (Homo sapiens, UniProt Q9NZC4 1-300).
T5 sequence: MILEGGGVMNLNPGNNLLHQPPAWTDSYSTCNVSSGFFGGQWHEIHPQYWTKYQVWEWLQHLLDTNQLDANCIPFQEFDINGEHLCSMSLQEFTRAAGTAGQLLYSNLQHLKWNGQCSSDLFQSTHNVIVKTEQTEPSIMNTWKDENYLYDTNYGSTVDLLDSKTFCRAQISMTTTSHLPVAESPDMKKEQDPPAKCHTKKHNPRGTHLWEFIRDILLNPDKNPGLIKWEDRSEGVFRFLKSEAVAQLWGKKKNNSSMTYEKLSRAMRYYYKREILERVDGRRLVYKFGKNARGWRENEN
As to conditions: protein: recombinant; tags: N-terminal GST; dsDNA, one strand shown. Summed up:
as §1

Another experiment has as its target SPI1 (Homo sapiens, UniProt P17947 1-270). To be noted: protein: recombinant; tags: N-terminal GST; dsDNA, one strand shown. The procedure, abridged: as §1
For the next experiment, the target named is SPIB (Homo sapiens, UniProt Q01892 1-262). As to conditions: protein: recombinant; tags: N-terminal GST; dsDNA, one strand shown. Summed up: as §1
Chain of SPIB (Q01892 whole entry): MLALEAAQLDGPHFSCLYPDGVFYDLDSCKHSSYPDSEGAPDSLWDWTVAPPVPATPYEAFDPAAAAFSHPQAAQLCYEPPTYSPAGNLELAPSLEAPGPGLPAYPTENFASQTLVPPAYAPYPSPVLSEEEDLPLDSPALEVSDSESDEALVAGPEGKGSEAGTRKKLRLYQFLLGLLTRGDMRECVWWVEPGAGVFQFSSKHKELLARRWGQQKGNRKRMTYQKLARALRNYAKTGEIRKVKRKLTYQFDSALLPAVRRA
The next experiment addresses T6, ELK3 (Homo sapiens, UniProt P41970 1-407).
T6 sequence: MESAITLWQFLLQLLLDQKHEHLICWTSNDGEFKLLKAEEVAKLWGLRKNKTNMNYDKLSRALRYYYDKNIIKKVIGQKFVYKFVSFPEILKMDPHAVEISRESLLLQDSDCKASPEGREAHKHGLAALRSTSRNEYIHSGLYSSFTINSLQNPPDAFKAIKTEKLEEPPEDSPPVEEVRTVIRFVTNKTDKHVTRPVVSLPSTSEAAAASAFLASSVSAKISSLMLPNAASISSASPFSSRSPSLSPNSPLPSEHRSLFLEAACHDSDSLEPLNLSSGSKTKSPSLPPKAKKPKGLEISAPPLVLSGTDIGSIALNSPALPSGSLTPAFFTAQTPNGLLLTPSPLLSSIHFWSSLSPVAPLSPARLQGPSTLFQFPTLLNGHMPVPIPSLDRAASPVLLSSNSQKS
As to conditions: protein: recombinant; tags: N-terminal GST; dsDNA, one strand shown. The procedure, abridged: as §1

The target in a further experiment is T7, FEV (Homo sapiens, UniProt Q99581 1-238).
T7 sequence: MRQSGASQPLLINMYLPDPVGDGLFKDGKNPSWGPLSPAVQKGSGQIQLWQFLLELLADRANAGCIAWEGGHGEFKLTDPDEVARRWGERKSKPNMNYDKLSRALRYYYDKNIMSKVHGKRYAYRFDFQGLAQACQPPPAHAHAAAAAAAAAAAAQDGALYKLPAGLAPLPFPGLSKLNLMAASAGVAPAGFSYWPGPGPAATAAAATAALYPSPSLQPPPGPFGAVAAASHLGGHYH
To be noted: protein: recombinant; tags: N-terminal GST; dsDNA, one strand shown. The procedure, abridged: as §1

The next experiment has as its target ETV5 (Homo sapiens, UniProt P41161 1-510). As to conditions: protein: recombinant; tags: N-terminal GST; dsDNA, one strand shown. The procedure, abridged:
as §1

A further experiment addresses HSF1 (Homo sapiens, UniProt Q00613 1-529). As to conditions: protein: recombinant; tags: N-terminal GST; chain copies: 3; dsDNA, one strand shown. The procedure, abridged: as §1
A further experiment addresses T8, SPIC (Homo sapiens, UniProt Q8N5J4 1-248).
T8 sequence: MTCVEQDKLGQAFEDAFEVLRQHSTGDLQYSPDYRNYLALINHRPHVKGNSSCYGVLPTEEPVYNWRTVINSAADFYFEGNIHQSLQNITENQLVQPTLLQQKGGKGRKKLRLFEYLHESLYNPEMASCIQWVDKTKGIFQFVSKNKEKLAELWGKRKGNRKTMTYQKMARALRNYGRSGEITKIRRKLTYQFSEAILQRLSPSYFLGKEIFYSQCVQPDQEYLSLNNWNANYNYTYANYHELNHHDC
As to conditions: protein: recombinant; tags: N-terminal GST; dsDNA, one strand shown. Summed up:
as §1

In the next experiment the target is ELF4 (Homo sapiens, UniProt Q99607 1-663). As to conditions: protein: recombinant; tags: N-terminal GST; dsDNA, one strand shown. The procedure, abridged: as §1
Chain of ELF4 (Q99607 whole entry): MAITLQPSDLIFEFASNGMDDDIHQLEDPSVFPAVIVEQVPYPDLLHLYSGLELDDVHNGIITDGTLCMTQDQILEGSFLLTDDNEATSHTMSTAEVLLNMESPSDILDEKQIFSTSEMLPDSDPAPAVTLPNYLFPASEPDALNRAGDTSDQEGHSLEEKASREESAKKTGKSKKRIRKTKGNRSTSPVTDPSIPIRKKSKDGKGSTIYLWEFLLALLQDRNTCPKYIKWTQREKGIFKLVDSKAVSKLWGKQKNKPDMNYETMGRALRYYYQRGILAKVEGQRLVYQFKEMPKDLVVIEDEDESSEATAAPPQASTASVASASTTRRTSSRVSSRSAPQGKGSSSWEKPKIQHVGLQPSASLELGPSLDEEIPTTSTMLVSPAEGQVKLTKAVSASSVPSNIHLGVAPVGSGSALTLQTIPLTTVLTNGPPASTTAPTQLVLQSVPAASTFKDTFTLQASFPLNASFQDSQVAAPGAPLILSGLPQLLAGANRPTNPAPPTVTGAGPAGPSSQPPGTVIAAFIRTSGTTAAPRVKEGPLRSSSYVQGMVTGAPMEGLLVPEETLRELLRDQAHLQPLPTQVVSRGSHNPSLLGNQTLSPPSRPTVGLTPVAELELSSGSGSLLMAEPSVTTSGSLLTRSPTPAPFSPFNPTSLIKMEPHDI
In the next experiment the target is T9, ELK4 (Homo sapiens, UniProt P28324-2 1-405).
T9 sequence: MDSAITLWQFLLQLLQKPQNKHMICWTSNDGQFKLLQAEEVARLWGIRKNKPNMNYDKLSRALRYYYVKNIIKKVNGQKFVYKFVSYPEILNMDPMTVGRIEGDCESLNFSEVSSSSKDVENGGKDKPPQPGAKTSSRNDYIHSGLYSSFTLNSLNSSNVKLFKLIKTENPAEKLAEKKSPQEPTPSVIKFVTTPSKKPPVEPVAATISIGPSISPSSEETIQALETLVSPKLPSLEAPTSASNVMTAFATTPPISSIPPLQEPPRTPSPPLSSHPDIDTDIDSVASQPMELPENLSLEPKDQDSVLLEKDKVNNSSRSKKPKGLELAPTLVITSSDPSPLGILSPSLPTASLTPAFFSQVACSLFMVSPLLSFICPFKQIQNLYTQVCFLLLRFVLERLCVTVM
To be noted: protein: recombinant; tags: N-terminal GST; dsDNA, one strand shown. Summed up:
as §1

Another experiment deals with T10, ETV2 (Homo sapiens, UniProt O00321 1-342).
T10 sequence: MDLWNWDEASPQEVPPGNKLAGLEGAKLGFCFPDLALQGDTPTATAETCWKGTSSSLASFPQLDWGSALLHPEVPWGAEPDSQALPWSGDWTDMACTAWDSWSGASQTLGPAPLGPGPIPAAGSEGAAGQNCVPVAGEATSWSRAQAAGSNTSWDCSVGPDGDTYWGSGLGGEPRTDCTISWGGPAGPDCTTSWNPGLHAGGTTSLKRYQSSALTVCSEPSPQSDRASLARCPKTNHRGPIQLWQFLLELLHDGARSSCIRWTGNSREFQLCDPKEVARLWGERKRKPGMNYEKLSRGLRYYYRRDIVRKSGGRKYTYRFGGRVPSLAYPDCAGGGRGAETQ
As to conditions: protein: recombinant; tags: N-terminal GST; dsDNA, one strand shown. The procedure, abridged:
as §1

The next experiment has as its target CRX (Homo sapiens, UniProt O43186 1-299). As to conditions: protein: recombinant; tags: N-terminal GST; dsDNA, one strand shown. The procedure, abridged:
as §1

The next experiment concerns the target ETV1 (Homo sapiens, UniProt P50549 1-477). As to conditions: protein: recombinant; tags: N-terminal GST; dsDNA, one strand shown. Summed up:
as §1

Chain of ELF1 (P32519 whole entry): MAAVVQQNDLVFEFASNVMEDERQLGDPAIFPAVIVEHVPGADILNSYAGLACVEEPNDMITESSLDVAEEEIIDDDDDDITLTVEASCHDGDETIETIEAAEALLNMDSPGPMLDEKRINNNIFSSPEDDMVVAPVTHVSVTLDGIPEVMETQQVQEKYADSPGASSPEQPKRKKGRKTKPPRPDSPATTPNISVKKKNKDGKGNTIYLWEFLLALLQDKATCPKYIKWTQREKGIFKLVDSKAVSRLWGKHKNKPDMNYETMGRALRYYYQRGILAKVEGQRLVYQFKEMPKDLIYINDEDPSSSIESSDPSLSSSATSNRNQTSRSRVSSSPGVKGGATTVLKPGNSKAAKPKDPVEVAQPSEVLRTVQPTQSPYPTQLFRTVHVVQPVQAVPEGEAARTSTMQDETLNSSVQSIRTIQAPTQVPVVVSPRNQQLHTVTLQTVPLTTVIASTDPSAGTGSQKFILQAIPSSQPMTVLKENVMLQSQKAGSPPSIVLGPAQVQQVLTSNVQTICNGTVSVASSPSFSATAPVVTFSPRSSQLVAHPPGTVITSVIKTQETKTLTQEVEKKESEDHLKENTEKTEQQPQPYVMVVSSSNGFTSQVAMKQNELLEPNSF
Chain of HSF1 (Q00613 whole entry): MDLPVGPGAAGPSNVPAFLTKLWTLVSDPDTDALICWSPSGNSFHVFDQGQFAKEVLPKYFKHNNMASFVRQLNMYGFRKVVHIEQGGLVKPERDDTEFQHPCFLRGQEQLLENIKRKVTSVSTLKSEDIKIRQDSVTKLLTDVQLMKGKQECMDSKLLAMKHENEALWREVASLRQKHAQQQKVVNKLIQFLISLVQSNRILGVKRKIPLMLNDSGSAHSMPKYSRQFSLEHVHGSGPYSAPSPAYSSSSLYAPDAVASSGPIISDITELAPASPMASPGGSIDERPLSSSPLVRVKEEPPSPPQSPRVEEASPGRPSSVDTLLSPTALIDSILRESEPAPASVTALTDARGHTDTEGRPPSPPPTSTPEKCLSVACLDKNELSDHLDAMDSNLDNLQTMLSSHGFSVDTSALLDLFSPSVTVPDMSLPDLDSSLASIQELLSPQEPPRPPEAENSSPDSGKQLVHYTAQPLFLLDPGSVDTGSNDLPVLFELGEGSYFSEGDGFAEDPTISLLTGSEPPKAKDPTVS
Chain of ETV5 (P41161 whole entry): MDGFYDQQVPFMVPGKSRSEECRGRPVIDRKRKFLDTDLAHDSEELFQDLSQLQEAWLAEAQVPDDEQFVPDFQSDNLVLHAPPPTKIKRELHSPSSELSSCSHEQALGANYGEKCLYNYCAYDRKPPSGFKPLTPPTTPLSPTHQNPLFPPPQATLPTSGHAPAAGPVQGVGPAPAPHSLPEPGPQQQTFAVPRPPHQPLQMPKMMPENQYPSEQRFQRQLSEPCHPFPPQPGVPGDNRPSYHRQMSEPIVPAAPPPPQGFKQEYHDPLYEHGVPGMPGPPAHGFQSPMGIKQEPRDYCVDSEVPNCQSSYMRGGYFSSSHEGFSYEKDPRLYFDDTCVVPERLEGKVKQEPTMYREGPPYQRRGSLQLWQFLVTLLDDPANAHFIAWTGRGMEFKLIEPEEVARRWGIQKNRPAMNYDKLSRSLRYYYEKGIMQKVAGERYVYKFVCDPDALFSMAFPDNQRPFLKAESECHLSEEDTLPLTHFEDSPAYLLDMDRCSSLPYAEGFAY
Chain of ETV1 (P50549 whole entry): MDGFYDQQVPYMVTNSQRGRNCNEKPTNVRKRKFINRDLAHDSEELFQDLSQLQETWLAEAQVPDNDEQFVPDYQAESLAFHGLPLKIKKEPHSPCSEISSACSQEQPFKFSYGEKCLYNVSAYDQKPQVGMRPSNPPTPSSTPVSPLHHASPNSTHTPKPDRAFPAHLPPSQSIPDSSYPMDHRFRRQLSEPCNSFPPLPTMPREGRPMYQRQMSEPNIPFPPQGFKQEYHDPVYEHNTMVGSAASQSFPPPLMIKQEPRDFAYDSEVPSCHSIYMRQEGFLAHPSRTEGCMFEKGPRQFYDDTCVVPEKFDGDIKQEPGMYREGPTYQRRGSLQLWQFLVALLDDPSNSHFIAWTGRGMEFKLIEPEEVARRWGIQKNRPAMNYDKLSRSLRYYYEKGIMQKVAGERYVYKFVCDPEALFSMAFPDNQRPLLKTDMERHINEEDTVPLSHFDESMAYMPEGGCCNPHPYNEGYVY
Chain of CRX (O43186 whole entry): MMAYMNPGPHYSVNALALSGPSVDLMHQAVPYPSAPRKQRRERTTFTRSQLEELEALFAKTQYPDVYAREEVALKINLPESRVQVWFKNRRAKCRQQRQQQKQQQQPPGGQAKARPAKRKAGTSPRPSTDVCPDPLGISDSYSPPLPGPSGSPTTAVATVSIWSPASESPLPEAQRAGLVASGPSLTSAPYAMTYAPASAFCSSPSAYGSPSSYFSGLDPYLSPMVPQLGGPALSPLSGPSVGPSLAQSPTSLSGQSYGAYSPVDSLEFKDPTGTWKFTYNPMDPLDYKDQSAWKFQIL

Take TCCACC: the binding signal was 1.22 fold enrichment (6-mer frequency, TF over GST control) in the experiment with FLI1; 1.18 fold enrichment (6-mer frequency, TF over GST control) with ELK1; 1.21 fold enrichment (6-mer frequency, TF over GST control) in the experiment with GABPA; 1.19 fold enrichment (6-mer frequency, TF over GST control) with ERG; 1.2 fold enrichment (6-mer frequency, TF over GST control) with ELF1; 1.28 fold enrichment (6-mer frequency, TF over GST control) in the experiment with EHF. Also, the binding signal with SPI1 is 1.19 fold enrichment (6-mer frequency, TF over GST control); with SPIB, 1.3 fold enrichment (6-mer frequency, TF over GST control); with ELK3 it was 1.18 fold enrichment (6-mer frequency, TF over GST control); in the experiment with FEV, 1.3 fold enrichment (6-mer frequency, TF over GST control); with ETV5, 1.16 fold enrichment (6-mer frequency, TF over GST control); with HSF1, 1.13 fold enrichment (6-mer frequency, TF over GST control). Moreover, the binding signal in the experiment with SPIC was 1.03 fold enrichment (6-mer frequency, TF over GST control); with ELF4, 1.19 fold enrichment (6-mer frequency, TF over GST control); with ELK4, 1.19 fold enrichment (6-mer frequency, TF over GST control); with ETV2, 1.27 fold enrichment (6-mer frequency, TF over GST control); with CRX, 1.04 fold enrichment (6-mer frequency, TF over GST control); in the experiment with ETV1, 1.13 fold enrichment (6-mer frequency, TF over GST control).
